This is a sample that favours compounds with a hit; in the whole collection about 4% have one here.
Mtb bLac sens – beta-lactam sensitization of Mtb H37Rv; M. tuberculosis H37Rv growth with meropenem, percent inhibition; 330,000 compounds, 0.27% hits; inhibition, % at 25 µM; call rule not given here;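 note: growth measured after seven days incubation then overnight dye step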
Mtb FBA inh – Mtb fructose-bisphosphate aldolase inhibition | P9WQA3 | purified M. tuberculosis FBA, fluorescence read-out | inhibition, % at 1 µM | 360,000 compounds, 2.3% hits; in the data active = inhibition above about 27%
Target sequence (P9WQA3 whole entry, looked up): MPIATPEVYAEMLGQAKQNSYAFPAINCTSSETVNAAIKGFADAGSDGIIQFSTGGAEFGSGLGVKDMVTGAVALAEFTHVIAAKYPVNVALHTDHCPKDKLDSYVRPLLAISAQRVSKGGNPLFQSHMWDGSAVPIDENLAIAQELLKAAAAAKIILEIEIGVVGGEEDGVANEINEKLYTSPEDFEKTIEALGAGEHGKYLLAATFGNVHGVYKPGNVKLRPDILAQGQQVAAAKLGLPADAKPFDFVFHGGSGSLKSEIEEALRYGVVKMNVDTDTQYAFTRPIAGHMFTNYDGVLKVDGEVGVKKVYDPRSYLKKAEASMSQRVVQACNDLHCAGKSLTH
RecA splice inh – Mtb RecA intein splicing inhibition; P9WHJ3; cell-free RecA intein splicing, fluorescence; inhibition, % (concentration not given with the values); 290,000 compounds, 0.75% hits; AID 2221; in the data active = inhibition above about 30%; inconclusive = no clear call, values can overlap the other calls
Rv3671c protease – Rv3671c (M. tuberculosis) protease inhibition | P9WHR9 | inhibition, % at 5.96 µM | 320,000 compounds, 0.048% hits; in the data active = inhibition above about 38%;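 note: extracellular domain of Rv3671c used as enzyme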
Target sequence (P9WHR9 whole entry, looked up, the tested form may be a part): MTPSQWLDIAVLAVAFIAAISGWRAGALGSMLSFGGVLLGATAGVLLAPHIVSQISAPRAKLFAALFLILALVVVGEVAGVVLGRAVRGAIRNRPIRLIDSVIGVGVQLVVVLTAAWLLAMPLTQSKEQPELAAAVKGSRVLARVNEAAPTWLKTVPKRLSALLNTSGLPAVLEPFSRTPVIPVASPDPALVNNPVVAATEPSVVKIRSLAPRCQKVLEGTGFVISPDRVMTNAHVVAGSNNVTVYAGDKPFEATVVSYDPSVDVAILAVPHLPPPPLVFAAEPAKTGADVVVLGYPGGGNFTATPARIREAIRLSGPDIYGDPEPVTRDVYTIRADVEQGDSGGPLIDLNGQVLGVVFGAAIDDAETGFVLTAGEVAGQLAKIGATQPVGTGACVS
GDH-TPI counter – inhibits GDH-TPI coupling enzymes, artifact for Mtb FBA screen | GDH-TPI coupled enzyme counterscreen, NADH absorbance | inhibition, % at 4.8 µM | 360,000 compounds, 1.2% hits | AID 588335; in the data active = inhibition above about 30%
UGM FP inh – blocks M. tuberculosis UGM enzyme. P9WIQ1. purified UGM, fluorescence polarization probe displacement. inhibition, % at 10 µM. 320,000 compounds, 0.06% hits. AID 504406; in the data active = inhibition above about 10%, passing the limit was not always enough; inconclusive = no clear call, values can overlap the other calls
Of the large screens only hits and unclear results are named; the others gave an inactive call.

CCCCn1nc2cc(C(=O)NCc3cc(C(F)(F)F)cc(C(F)(F)F)c3)ccc2c1OC	none
CC1CCCN(Cc2c(O)ccc3c(=O)c(-c4ccc(Cl)cc4)coc23)C1 (stereo not given)	none (no result: Mtb bLac sens, Rv3671c protease, UGM FP inh)
Cc1cccc(C)c1NC(=O)COC(=O)c1c2c(nc3ccccc13)/C(=C\c1ccc3c(c1)OCO3)CCC2	UGM FP inh 19.0 (no result: RecA splice inh)
Cc1nc(/C=[N+](\[O-])C(C)(C)/C=N/O)n(O)c1C	GDH-TPI counter 31
COc1ccc(C(=O)c2ccccc2)c(O)c1	none
Clc1cncc(Cl)c1N/N=C/c1ccncc1	GDH-TPI counter 36 (no result: UGM FP inh)
C=CCNC(=O)Cc1ccc(S(=O)(=O)N2CCOCC2)s1	none (no result: RecA splice inh)
COc1ccc(/C=C(/C(=O)c2ccc(Cl)cc2Cl)n2cncn2)cc1	GDH-TPI counter 32
CC(CC(=O)c1ccccc1)=NCCCN=C(C)CC(=O)c1ccccc1	GDH-TPI counter 60 (no result: Mtb bLac sens, RecA splice inh, Rv3671c protease, UGM FP inh)
CCCc1cc(=O)oc2c(C)c(OCC(=O)NC3CCN(Cc4ccccc4)CC3)ccc12	none
CNc1cncc(-c2ccc(S(C)(=O)=O)cc2)n1	Mtb FBA inh 171 (no result: Mtb bLac sens, RecA splice inh, Rv3671c protease, UGM FP inh)
CC(=O)NC(C)(c1ccccc1)c1nc(-c2cccc(F)c2)cs1 (stereo not given)	none (no result: Mtb bLac sens, RecA splice inh, Rv3671c protease, UGM FP inh)
CC(=O)c1cccc(CN2CCC(C(=O)Nc3ccc(-c4cccc(C)c4)cc3)CC2)c1	none
C/C(CC(=O)NCc1ccco1)=N\NC(=O)c1ccc([N+](=O)[O-])cc1Cl	RecA splice inh 69
CN(C)c1ccc(/C=C(/C(=O)c2ccc(Cl)cc2Cl)n2cncn2)cc1	none (no result: UGM FP inh)
CC(=O)c1c(C)cc(C)c(CSc2ccccn2)c1C	none
CC(=O)N1CCOc2ccc(S(=O)(=O)N3CCC(C(=O)NCc4ccc(C)cc4)CC3)cc21	none
CN1CCN(C(=O)c2cccn(Cc3c(Cl)cccc3Cl)c2=O)CC1	none
NS(=O)(=O)c1ccc(NNC(=O)c2ccc(Br)o2)c([N+](=O)[O-])c1	GDH-TPI counter 44.6 (no result: RecA splice inh)
COc1ccccc1/C=C/C=N/NC(=O)c1ccc(=O)n(C)c1	GDH-TPI counter 51
O=C(CN1CCCCC1)Nc1nnc(-c2ccc([N+](=O)[O-])cc2)s1	GDH-TPI counter 41
CCSc1ccc(/C(N)=N/OC(=O)c2cccs2)cn1	none
COc1cc(Cn2c3ccc(NC(=O)CCc4cccnc4)cc3c(=O)n2C)ccc1F	Mtb FBA inh 177 (no result: Mtb bLac sens, RecA splice inh, Rv3671c protease, UGM FP inh)
COCC(C)NC(=O)c1cc2cc(OC)ccc2[nH]1 (stereo not given)	Mtb FBA inh 46
N#Cc1ccc(S(=O)(=O)N2CCCCC2c2cc(C(=O)NCc3cccnc3)no2)cc1 (stereo not given)	none (no result: Mtb bLac sens, RecA splice inh, Rv3671c protease, UGM FP inh)
CN1C(=O)C2C(c3ccc(N(C)C)cc3)=NN(Cc3ccccc3)C2C1=O (stereo not given)	GDH-TPI counter 44
Cc1ccc(NC(=O)C(=O)NCc2ccc(/C=N/NC(=O)c3c(C)nc4ccccn34)o2)cc1	Mtb bLac sens inconclusive, GDH-TPI counter 42
CCCCN(C(=O)c1ccc(-c2ccc([N+](=O)[O-])cc2)o1)c1c(N)n(CC(C)C)c(=O)[nH]c1=O	none (no result: RecA splice inh)
CCOC(=O)c1sc(Nc2ccc(F)cc2)nc1C	none
Cc1ccn2c(=O)c(NC(=O)c3ccc4c(c3)OCO4)c(C)nc2c1	GDH-TPI counter 31 (no result: Mtb bLac sens, RecA splice inh, Rv3671c protease, UGM FP inh)
CCc1ccc(/C=C2\CN(CC)Cc3c2nc2ccccc2c3C(=O)O)cc1	GDH-TPI counter 43.6
O=c1[nH]c(NCCCO)nc2c1C1(CCCC1)Cc1ccccc1-2	Mtb FBA inh 184
O=C(CSc1ncnc2c1nnn2Cc1ccc(F)cc1)NCC1CCCO1 (stereo not given)	RecA splice inh 39
COc1ccc(/C=C2\SC(=O)N(CC(=O)NC3C=CS(=O)(=O)C3)C2=O)cc1 (stereo not given)	GDH-TPI counter 48
CC1C(=O)N(Cc2cn(Cc3ccco3)nn2)CCS(=O)(=O)N1Cc1ccc(-c2ccc(Cl)cc2)cc1 (stereo not given)	none (no result: Mtb bLac sens, RecA splice inh, Rv3671c protease, UGM FP inh)
Cc1c(C(=O)Nc2nccs2)sc2nc(-c3cccs3)cc(C(F)(F)F)c12	none
O=C(NN1CCOCC1)c1cc(-c2ccc(Br)s2)nc2ccccc12	none
CN(C(=O)c1ccno1)c1nnc(-c2ccccn2)s1	Mtb FBA inh active
Cn1cc(CNCCN2CCCCC2=O)c(-c2cccc(Cl)c2)n1	none
CC1=C(C(=O)OC(C)C)C(c2ccc(N(C)C)cc2)C2=C(CC(C)(C)CC2=O)N1 (stereo not given)	none
Cc1ccc(C2CC(c3cccs3)=NN2C(=O)CSC2=NCCS2)cc1 (stereo not given)	RecA splice inh 57
COc1cc2c(c(OC)c1OC)C(c1ccccc1C)CC(=O)O2 (stereo not given)	none (no result: Mtb bLac sens, RecA splice inh, Rv3671c protease, UGM FP inh)
CC1(C)CC(C(CCN(Cc2ccccc2)C(=O)c2ccco2)c2ccc(F)cc2)CCO1 (stereo not given)	RecA splice inh 35
CN1C(=O)C(Cc2ccc3c(c2)OCO3)C(=O)N(C)C1=O	RecA splice inh 30 (no result: Mtb FBA inh, GDH-TPI counter)
NC(=O)C1CCN(C(=O)c2ccc3c(=O)n(Cc4ccco4)c(SCc4ccc([N+](=O)[O-])cc4)nc3c2)CC1	none
Cc1ccc(S(=O)(=O)N(C)C[C@@H]2OCc3cnnn3CCCC(=O)N([C@H](C)CO)C[C@@H]2C)cc1	none (no result: Mtb bLac sens, RecA splice inh, Rv3671c protease, UGM FP inh)
COc1ccc(CNc2nc3nc(C)cc(C)n3n2)cc1OC	none
C(=C\c1ccccc1)/C=N/Nc1nc2ccccc2[nH]1	GDH-TPI counter 39.4
Cc1c(C)c2ccc(OCC(=O)N[C@@H](Cc3c[nH]c4ccccc34)C(=O)O)cc2oc1=O	none
COc1ccc(C)cc1NC(=O)C1CCCCN1S(=O)(=O)c1ccccc1 (stereo not given)	none (no result: RecA splice inh)
CCSc1ccccc1C(=O)N=C1NC(=O)CC2C(=O)NCCN12 (stereo not given)	none
COC(=O)C/C=N/N=C1/NC(=O)/C(=C/C(=O)O)S1	GDH-TPI counter 35
N/C(=N\N=C/c1ccc(-c2ccc(O)c(C(=O)O)c2)o1)N[N+](=O)[O-]	GDH-TPI counter 58.3
CN(C)CC1(C)Cc2ccsc2C1O (stereo not given)	none (no result: Mtb bLac sens, RecA splice inh, Rv3671c protease, UGM FP inh)
CCOC(=O)c1oc2ccc(Br)cc2c1COC(=O)C1=COCCO1	none
Cc1cc(C)n2cc(CSCC(=O)O)nc2n1	Mtb FBA inh 123
COc1cccc(/C=N/Nc2ccnc(=O)[nH]2)c1O	GDH-TPI counter 36
CC1(C(=O)NS(=O)(=O)c2ccc(Br)cc2)CCN1C(=O)C1(c2ccccc2)CC1 (stereo not given)	none (no result: Mtb bLac sens, RecA splice inh, Rv3671c protease, UGM FP inh)
COc1ccc(C/C(O)=C(\C#N)c2nc3ccccc3s2)cc1	GDH-TPI counter 46
O=C(Nc1ccc(F)cc1)c1cccc2c1C(=O)N(CC1CCCO1)C2 (stereo not given)	none
CCOC(=O)C1=C(C)N(c2ccc(OC)cc2)C(=O)/C1=C\c1ccc(O)c(OCC)c1	none
